Among the data in PubChem BioAssay (NCI) are growth values, retold here.

Test systems include NCI-H23 lung; NCI-H226 lung; NCI-H322M lung; HOP-62 NSCLC; NCI-H460 lung; HOP-92 NSCLC; NCI-H522 lung; A549/ATCC NSCLC; 786-0 renal; COLO 205 colon; DU-145 prostate; K-562 leukemia; MALME-3M melanoma; MDA-MB-231 breast; RXF 393 renal; SF-268 CNS; SF-295 CNS; SF-539 CNS; UACC-257 melanoma; M14 melanoma.
Holding throughout (assay): NCI-60 one-dose screen, 48 h (100 = growth as untreated, 0 = no growth, -100 = all killed)
Conditions in all cases: 10 µM unless noted

Compounds without any hit were thinned out: in the full panel of roughly 83,000, 20% have a hit.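 A percent growth of 40 corresponds to 60% growth inhibition; 0 means no net growth; -100 means all cells died. Active threshold: below 10.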 A number with no mark means an inactive call. The source made the active and inactive calls.

With `c1cc(OCCN2CCCCC2)cc(-c2n[nH]c3ccc(-c4ncn[nH]4)cc23)c1`, the growth in the test on NCI-H23 lung is 43.8%; in the test with NCI-H226 lung, 61.6%; with NCI-H322M lung, 37.6%; in the test on HOP-62 NSCLC, 60.6%; in the test with NCI-H460 lung, 66%; with HOP-92 NSCLC, 44.8%. The growth with NCI-H522 lung was 36.8%; with A549/ATCC NSCLC, 63.8%; with 786-0 renal, 79.9%; in the test with COLO 205 colon, 6.03% (active); in the test with DU-145 prostate, 62.4%; in the test on K-562 leukemia, 36.9%. Further, the growth in the test on MALME-3M melanoma is 13.5%; in the test on MDA-MB-231 breast, 54.7%; in the test with RXF 393 renal, 90.3%; in the test with SF-268 CNS, 77.8%; in the test with SF-295 CNS, 92.3%; in the test with SF-539 CNS it was 49.4%. For the same molecule, the growth in the test on UACC-257 melanoma was 70.8%; in the test on M14 melanoma it was 22.9%.
Take `C=C1CC[C@@H]2[C@](C)(COC(C)=O)[C@H](OC(C)=O)CC[C@@]2(C)[C@@H]1C/C=C1/C(=O)OC[C@H]1OC(C)=O`: the growth in the test on NCI-H23 lung was 80.9%; in the test with NCI-H226 lung it was 23.6%; with NCI-H322M lung, 101%; in the test on HOP-62 NSCLC it was 75.7%; in the test on NCI-H460 lung, 98%; with HOP-92 NSCLC, 71.9%. Moreover, the growth in the test on NCI-H522 lung is -41.6% (active); in the test on A549/ATCC NSCLC it was 85.8%; with 786-0 renal, -10.9% (active); in the test on COLO 205 colon it was 22%; in the test with DU-145 prostate, 50.9%; in the test with K-562 leukemia, 11.1%. Besides, the growth with MALME-3M melanoma was 77.7%; in the test with MDA-MB-231 breast, 95.8%; with RXF 393 renal it was -7.35% (active); in the test on SF-268 CNS, 87.1%; in the test with SF-295 CNS it was 95%; in the test with SF-539 CNS, 8.54% (active). Moreover, the growth was 66.5% in the test on UACC-257 melanoma and 35.4% in the test with M14 melanoma.
For the molecule `CC(=O)O[C@]1(C)C[C@H](O)[C@]2(O)C=CO[C@H](O[C@@H]3O[C@H](CO)[C@@H](O)[C@H](O)[C@H]3O)[C@@H]21`, the growth was 99.3% with NCI-H23 lung; 96.7% with NCI-H226 lung; 101% in the test with NCI-H322M lung; 95.2% with HOP-62 NSCLC; 110% in the test on NCI-H460 lung; 129% in the test on HOP-92 NSCLC. Also, the growth in the test on NCI-H522 lung is 95.4%; in the test with A549/ATCC NSCLC it was 105%; with 786-0 renal, 93.2%; in the test on COLO 205 colon it was 108%; with DU-145 prostate, 102%; in the test with K-562 leukemia it was 97.3%. Moreover, the growth in the test on MALME-3M melanoma is 97.5%; in the test on MDA-MB-231 breast, 98.5%; in the test with RXF 393 renal, 109%; in the test on SF-268 CNS, 94.3%; with SF-295 CNS, 90.9%; in the test on SF-539 CNS, 97.5%. The growth in the test on UACC-257 melanoma is 109%; in the test on M14 melanoma, 98.6%.
In the case of `Cc1cccc(Cl)c1NC(=O)c1cnc(Nc2cc(N3CCOCC3)cc(S(C)(=O)=O)c2)s1`, the growth with NCI-H23 lung is 81.5%; in the test with NCI-H226 lung, 66%; in the test with NCI-H322M lung, -6.54% (active); in the test with HOP-62 NSCLC it was 11.8%; in the test on NCI-H460 lung, 71.4%; in the test with HOP-92 NSCLC it was -55.1% (active). In addition, the growth is 7.33% (active) with NCI-H522 lung; -0.245% (active) in the test with A549/ATCC NSCLC; 11.6% in the test with 786-0 renal; -6.99% (active) in the test on COLO 205 colon; -41.1% (active) in the test with DU-145 prostate; 6.1% (active) in the test on K-562 leukemia. In addition, the growth in the test on MALME-3M melanoma was 42.2%; in the test on MDA-MB-231 breast it was 9.71% (active); with RXF 393 renal it was -34.8% (active); in the test with SF-268 CNS, 25.4%; with SF-295 CNS it was 53.8%; with SF-539 CNS, 2.23% (active). For the same molecule, the values for the growth in the test on UACC-257 melanoma and in the test with M14 melanoma were 43.2% and 42.4%, respectively.
With `COc1cc(OC)c(/C=C/S(=O)(=O)Cc2ccc(OC)c(NCC(=O)O)c2)c(OC)c1`, the growth is 31.9% with NCI-H23 lung; 61.1% with NCI-H226 lung; 47.1% with NCI-H322M lung; 12.6% in the test on HOP-62 NSCLC; 1.56% (active) with NCI-H460 lung; 43.9% with HOP-92 NSCLC. Besides, the growth with NCI-H522 lung was -18% (active); with A549/ATCC NSCLC, 9.08% (active); with 786-0 renal, 21.9%; in the test on COLO 205 colon, -62.1% (active); in the test on DU-145 prostate, 7.91% (active); in the test with K-562 leukemia it was 8.38% (active). Also, the growth in the test on MALME-3M melanoma was 54.6%; in the test with MDA-MB-231 breast, 39.7%; with RXF 393 renal, 36.9%; in the test with SF-268 CNS, 30.3%; in the test on SF-295 CNS, 15.5%; with SF-539 CNS, -17.1% (active). The growth is 48.7% with UACC-257 melanoma and 12.6% in the test with M14 melanoma.
As to `CN[C@@H]1C[C@H]2O[C@@](C)([C@@H]1OC)n1c3ccccc3c3c4c(c5c6ccccc6n2c5c31)C(=O)N[C@H]4O`, the growth with NCI-H23 lung is -48.8% (active); in the test with NCI-H226 lung, -47.1% (active); in the test on NCI-H322M lung, -25.8% (active); in the test with HOP-62 NSCLC it was -60.8% (active); with NCI-H460 lung, -63.7% (active); with HOP-92 NSCLC it was -9.92% (active). For the same molecule, the growth was -37.2% (active) in the test with NCI-H522 lung; -36.8% (active) with A549/ATCC NSCLC; -87.5% (active) in the test with 786-0 renal; -80.8% (active) with COLO 205 colon; 3.62% (active) with DU-145 prostate; -15.6% (active) with K-562 leukemia. Further, the growth in the test with MALME-3M melanoma is -81.2% (active); with MDA-MB-231 breast, -48.5% (active); with RXF 393 renal, -94.3% (active); in the test on SF-268 CNS, -66.5% (active); with SF-295 CNS, -75.8% (active); in the test with SF-539 CNS, -88.4% (active). Further, the values for the growth with UACC-257 melanoma and with M14 melanoma were -88.4% (active) and -56.6% (active), respectively.
Take `COC(=O)c1ccc2c(C(=Nc3ccc(N(C)C(=O)CN4CCN(C)CC4)cc3)c3ccccc3)c(O)[nH]c2c1`: the growth with NCI-H23 lung was 67.8%; in the test on NCI-H226 lung, 47%; in the test on NCI-H322M lung, 58.8%; in the test with HOP-62 NSCLC it was 38.8%; in the test on NCI-H460 lung, 92%; with HOP-92 NSCLC, 18.4%. In addition, the growth in the test on NCI-H522 lung is 39.1%; in the test with A549/ATCC NSCLC, 45.8%; in the test on 786-0 renal, 41.4%; in the test on COLO 205 colon, 34%; in the test with DU-145 prostate it was 78.3%; in the test on K-562 leukemia, 3.75% (active). Moreover, the growth was 54.2% with MALME-3M melanoma; 54.8% with MDA-MB-231 breast; 15.1% with RXF 393 renal; 42.8% in the test on SF-268 CNS; 84.1% in the test with SF-295 CNS; 36.1% with SF-539 CNS. The growth is 23% with UACC-257 melanoma and 50.9% with M14 melanoma.
